# Screens (PubChem)
# MCF10A rerep – A quantitative high throughput screen for small molecules that induce DNA re-replication in MCF 10a normal breast cells; Potency, µM (top dose mostly 46.1 µM), inactives show top-dose activity, positive = re-replication, hits mostly activators; MCF 10A DNA re-replication, Hoechst nuclear intensity, 48 h; hit rate 2.9% among 350,000; also: potency is read from the fitted curve at half-maximal effect; % of control where 0% means no effect; nearly all actives have a fitted effect of over 50% in size
# VP16 counter – VP16 counterscreen qHTS for inhibitors of ROR gamma transcriptional activity | AID 2546, 2010 | hit rate 3.5% among 310,000 | Potency, µM (doses to about 53.6 µM), inactives show at the highest dose activity, negative = inhibition, actives largely listed as inhibitors | Drosophila S2 Gal4-VP16 UAS-luciferase, luminescence, 20 h;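 also: Gal4-VP16 expression switched on by copper sulfate through the metallothionein promoter; potency is read from the fitted curve at half-maximal effect; % is scaled to controls: 0 for no effect and ±100 for the full control effect; nearly all actives have a fitted effect of over 50% in size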
# SW480 rereplic – A quantitative high throughput screen for small molecules that induce DNA re-replication in SW480 colon adenocarcinoma cells; Potency, µM (doses to about 46.1 µM), inactives show at the top dose re-replication activation, most hits filed as activators; hit rate 1.8% among 340,000; SW480 DNA re-replication, Hoechst DNA content imaging, 48 h; also: potency is read from the fitted curve at half-maximal effect; % of control where 0% means no effect; nearly all actives have a fitted effect of over 55% in size
#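 Image-based DNA-content assay: after two days of treatment, nuclei were labelled with the DNA dye Hoechst and imaged, and hits were compounds raising the count of nuclei showing high fluorescence intensity.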
# IL-1B inflam inh – qHTS for Inhibitors of Inflammasome Signaling: IL-1-beta AlphaLISA Primary Screen. THP-1 LPS/ATP IL-1B secretion, AlphaLISA, 16 h; stronger effect = lower value. activity change, % at 57.5 µM. hit rate 4.7% among 360,000. AID 743279, 2014; in the data active = activity change below about -50%; inconclusive = mostly about -30% to -49%; also: % is scaled to controls: 0 for no effect and ±100 for the full control effect
#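 Secreted IL-1B measured by AlphaLISA bead assay after 16 h compound exposure of THP-1 cells; compounds (final up to 57.5 uM) added 1 h before LPS (250 ng/mL) and ATP (1.25 mM) stimulation; lower signal means less secretion.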
# RORg inh – qHTS for inhibitors of ROR gamma transcriptional activity; AID 2551, 2010; hit rate 5.4% among 310,000; Potency, µM (highest dose often 53.6 µM), without a hit: at the highest dose activity change, negative = inhibition, most hits filed as inhibitors; Drosophila S2 Gal4-RORgamma UAS-luciferase reporter, 20 h; Nuclear receptor ROR-gamma (Mus musculus), P51450; also: potency is read from the fitted curve at half-maximal effect; % is scaled to controls: 0 for no effect and ±100 for the full control effect; nearly all actives have a fitted effect of over 60% in size
# Target sequence (P51450 whole entry, looked up, the tested form may be a part): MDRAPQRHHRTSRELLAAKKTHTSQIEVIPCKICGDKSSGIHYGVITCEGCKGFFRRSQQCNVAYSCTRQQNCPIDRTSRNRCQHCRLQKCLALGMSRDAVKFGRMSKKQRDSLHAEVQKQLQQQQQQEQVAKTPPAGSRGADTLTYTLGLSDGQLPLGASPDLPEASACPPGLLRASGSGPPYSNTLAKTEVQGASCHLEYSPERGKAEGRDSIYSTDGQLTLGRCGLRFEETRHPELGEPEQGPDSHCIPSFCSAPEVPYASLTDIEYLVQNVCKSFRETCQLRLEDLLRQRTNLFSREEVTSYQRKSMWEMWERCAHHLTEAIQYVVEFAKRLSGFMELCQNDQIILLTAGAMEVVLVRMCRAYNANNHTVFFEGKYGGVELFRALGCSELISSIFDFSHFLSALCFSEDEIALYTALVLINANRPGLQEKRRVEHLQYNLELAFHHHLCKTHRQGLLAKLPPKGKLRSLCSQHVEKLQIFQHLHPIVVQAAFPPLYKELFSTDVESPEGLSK
#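 Read-out: Photinus luciferase luminescence; inhibitors lower reporter signal. Insect Schneider cells with Gal4-ROR gamma fusion under metallothionein promoter, UAS reporter; 700 uM final copper sulfate induction, 20 hr, ambient temperature.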
# Active calls of the source: *; i = inactive; ? = inconclusive; nt = not tested or not shown; [ ] = another dose, or the depositor's remark. Compounds with a hit are over-represented: about 11% of the library has one in this group of screens. Unless noted, calls follow the shape of the dose curve; as a rule, active = well fitted curve in the direction sought with a large enough effect; inconclusive = small, poorly fitted or top-dose-only effect, or another doubt; inactive = no such curve, though single readings can be large; an effect the other way counts as inactive or inconclusive.
SMILES,MCF10A rerep,VP16 counter,SW480 rereplic,IL-1B inflam inh,RORg inh
COc1ccc(CN2CCN(C(=O)CCC(=O)c3ccc(C)s3)CC2)cc1OC,11%,nt,-3%,37,nt
Cc1cc(NC(=O)c2ccc(F)cc2F)n(-c2nc3ccccc3[nH]2)n1,?,1.8µM*,1%,2,1.1µM*
COc1ccc(OC)c(/C=C/c2nc3ccccc3[nH]c2=O)c1,13µM*,-2%,21µM*,5,2%
CCC(SC1=NCCS1)C(=O)Nc1nnc(-c2ccccc2OC)s1 (centres undefined),?,16µM*,10%,-14,6.3µM*
Cc1ccc(OCC(=O)N2CCN(c3nnc(-c4ccc(C)cc4)c4ccccc34)CC2)cc1,?,?,?,-87*,?
CNc1ncnc2c1ncn2[C@H]1CN(Cc2cccnc2)C[C@@H](CO)O1,nt,nt,nt,0,nt
C=CCC(C)(O)c1ccsc1 (centres undefined),nt,-3%,nt,nt,-10%
N#CC1=C(N)OC2=C(CC/C2=C\c2ccccc2)C1c1ccccc1 (centres undefined),5.8µM*,-19%,15µM*,-22,?
COc1cccc(/C=c2\s/c(=C\C(=O)C(C)(C)C)[nH]c2=O)c1,?,?,?,12,10µM*
COc1cccc(CN2CCC(C(=O)Nc3ccc(-c4cccc(C)c4)cc3)CC2)c1O,?,?,1%,0,?
CC1(C(=O)NS(=O)(=O)c2ccc(Br)cc2)CCN1C(=O)c1cccc(F)c1 (centres undefined),nt,nt,nt,3,nt
Cc1[nH]n(-c2ccccc2)c(=O)c1C(c1cccc([N+](=O)[O-])c1)c1c(C)[nH]n(-c2ccccc2)c1=O,?,-14%,1%,-85*,25%
CCOC(=O)c1c(-c2ccc(C)o2)csc1NC(=O)CSc1nncs1,3%,-1%,0%,22,-6%
N=C1C(c2ccccc2)=C(O)CN1c1ccccc1,-4%,10%,-7%,0,20%
COC(=O)NC(=S)Nc1ccc(Oc2ccc(Cl)cc2)c(Cl)c1,-4%,5µM*,0%,27,4.5µM*
COc1ccc(C(NC(=O)c2c(F)c(F)c(F)c(F)c2F)c2ccccc2)cc1 (centres undefined),6.5µM*,-4%,?,-121*,3%
COc1cccc(-c2cnc3c(NC(C)=O)cc(-c4cccc(C(=O)NCCO)c4)cn23)c1,nt,nt,nt,-10,nt
CCCCn1nnnc1C1(C)CCC(=O)N1c1ccc(N2CCOCC2)cc1 (centres undefined),nt,nt,nt,-1,nt
COc1ccc(-c2c(N)nnc3c2[nH]c2ccccc23)cc1OC,5%,-11%,8%,-64*,-3%
COc1ccc2[nH]c(C(=O)N/N=C/c3ccccc3OC)cc2c1,27%,-14%,?,0,-5%
Nc1ncc(O)c(N)n1,nt,-6%,nt,nt,10%
O=C(Nc1cc(-c2ccccc2)[nH]n1)c1ccccc1F,2%,-9%,6%,-57*,-42%
COC(=O)c1ccc(-n2c(C)cc(C(=O)COC(=O)C3=COCCO3)c2C)cc1,1%,nt,-3%,11,nt
C=C(C(=O)OCC)C(=O)c1ccccc1,nt,-1%,nt,nt,4%
O=C(Nc1ccccc1)N1CCc2ccccc2C1,7%,3%,3%,14,-2%
SMILES,MCF10A rerep,VP16 counter,SW480 rereplic,IL-1B inflam inh,RORg inh
CCOc1ccc(Nc2oc(-c3cccc(Cl)c3)nc2C#N)cc1,16µM*,29%,?,7,35%
O=[N+]([O-])c1ccc(C[n+]2cccc3c4ccccc4ccc32)cc1,-6%,-12%[10 µM],?,-12,14%
COc1cc2c(cc1NC(=O)C(C)Sc1cccc[n+]1[O-])oc1ccccc12 (centres undefined),1%,-8%,0%,-55*,?
C/C(CC(=O)Nc1ccc(OCc2ccccc2)cc1)=N\NC(=O)C(=O)Nc1cccc(C)c1,15µM*,?,-60%,?,-18%
COCCNC(=O)CSc1nc2ccccc2c(=O)n1-c1cccc(OC)c1,-7%,5%[0.365 µM],-4%,0,9%
O=C(CNC(=O)c1ccccc1)N/N=C/c1ccc([N+](=O)[O-])s1,?,-18%,?,?,3%
Nc1nc(-c2cccs2)c(NC(=O)c2ccccc2)s1,1%,?,-4%,-95*,5%[10 µM]
CCCN1CN(CCc2ccccc2)CNC1=S,-1%,1.8µM*,-4%,10,1.1µM*
COc1ccc(-c2csc(NC(=O)Cc3ccccc3F)n2)cc1OC,?,8%,-3%,-64*,26%
Cc1ccc(C)c(NC(=O)CN(C)C(=O)CSCc2c(C)noc2C)c1,1%,nt,0%,2,nt
CCOC(=O)C1=C(C)N(C)C(=S)NC1c1ccccc1Cl (centres undefined),4%,?,2%,-8,8.9µM*
Cc1ccc(C)c(NC2=C(Cl)C(=O)OC2OC(=O)c2ccco2)c1 (centres undefined),-6%,?,-6%,-90*,11µM*
O=C(NCc1ccc(Cl)cc1)C1=Cc2cc(Cl)ccc2OC1,11%,-20%,2%,0,?
O=C(CSc1nnnn1-c1ccccc1)NCC1(N2CCOCC2)CCCCC1,?,nt,-6%,1,nt
CN1c2ccsc2/C(=N/NC(=O)c2c(F)cccc2F)CS1(=O)=O,-2%,5µM*,-1%,12,3.2µM*
CC(=O)c1cccc(NS(=O)(=O)c2ccc(-c3cnc(C4CC4)o3)cc2)c1,20%,8.9µM*,1%,-4,-30%
CCN(CC)C(=O)[C@H]1C[C@H](CC(=O)NC(C)(C)C)C(=O)N2CCc3c([nH]c4ccc(Cl)cc34)[C@]12C,-4%,nt,5%,-2,nt
C/C(=N\NC(=O)c1cc(C)oc1C)c1ccc2ccccc2c1,4%,-29%,26%,-13,2.2µM*
O=C(Nc1cccc(Cl)c1N1CCCC1)c1ccc([N+](=O)[O-])o1,?,14%,?,-84*,-15%
COc1ccc(Cl)cc1NC(=O)CN(C)C(=O)Cc1ccc2c(c1)CCC2,5%,-3%,3%,?,19%
Cc1ccc2sc(NNC(=O)c3cc(=O)c4ccccc4o3)nc2c1C,18%,-12%,12%,31,-10%
Cc1ccccc1C(=O)Nc1cccc(NC(=S)NC(=O)c2cccs2)c1,?,?,7%,-24,?
CCOc1ccccc1/C=C/C(=O)c1ccc(Cl)cc1,?,-1%,?,i,-18%
O=[N+]([O-])c1c(Nc2ccccc2O)ccc2nonc12,?,4%,26%,35,18%
COc1ccc(-c2c(C#Cc3ccsc3)c3cc(-c4ccc5cc[nH]c5c4)ccc3n2C)cc1,2.3µM*,nt,?,11,nt
